The list is not random: actives were taken first. Their share in the collection is about 2.8%.
Pol iota inh: DNA polymerase iota (human) inhibition. Pol iota fluorescent replication assay, 10 min. Q9UNA4. Potency, µM (highest dose often 115 µM), inactives show at the top dose activity, negative = inhibition, actives largely listed as inhibitors. AID 588590. actives 1% (n = 390,000); note: potency is the fitted concentration of half-maximal effect
Target sequence (Q9UNA4 whole entry, looked up): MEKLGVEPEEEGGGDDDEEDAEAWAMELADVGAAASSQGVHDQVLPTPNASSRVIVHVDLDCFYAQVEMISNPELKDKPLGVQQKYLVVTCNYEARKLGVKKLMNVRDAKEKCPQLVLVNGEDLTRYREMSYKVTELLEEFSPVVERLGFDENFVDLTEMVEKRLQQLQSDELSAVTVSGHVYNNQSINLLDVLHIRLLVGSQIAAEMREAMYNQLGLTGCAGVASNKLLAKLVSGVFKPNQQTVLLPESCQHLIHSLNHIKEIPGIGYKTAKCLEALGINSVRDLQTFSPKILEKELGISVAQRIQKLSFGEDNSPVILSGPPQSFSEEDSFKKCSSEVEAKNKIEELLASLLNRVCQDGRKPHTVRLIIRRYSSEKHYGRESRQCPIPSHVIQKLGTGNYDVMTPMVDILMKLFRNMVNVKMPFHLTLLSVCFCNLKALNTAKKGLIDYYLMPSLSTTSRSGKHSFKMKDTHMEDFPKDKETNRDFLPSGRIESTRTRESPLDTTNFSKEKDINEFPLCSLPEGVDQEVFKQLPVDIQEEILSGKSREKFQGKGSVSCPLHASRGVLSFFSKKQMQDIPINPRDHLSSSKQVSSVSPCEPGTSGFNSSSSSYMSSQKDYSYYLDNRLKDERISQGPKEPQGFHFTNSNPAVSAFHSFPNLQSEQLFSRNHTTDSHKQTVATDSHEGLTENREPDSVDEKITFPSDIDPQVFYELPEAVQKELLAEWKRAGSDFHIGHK
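Pol iota at 10 nM preincubated 15 min with compounds at room temperature; reaction started with fluorescent substrate, 50 nM final. Fluorescence read kinetically at 0 and 10 min; buffer-only wells as negative control.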
Pol beta inh: blocks human DNA polymerase beta activity; actives 1.3% (n = 340,000); Potency, µM (doses to about 114 µM), inactives show at the highest dose activity change, negative = inhibition, most hits filed as inhibitors; Pol beta primer extension/strand displacement, fluorescence kinetic; P06746; AID 485314; note: potency is the fitted concentration of half-maximal effect; % is set by controls: 0 for no effect and ±100 for the full control effect
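Values derive from four-parameter Hill fits of normalized kinetic data: reads at 0 and 10 min following addition of 50 nM substrate to 10 nM Pol beta preincubated 15 min with compound.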
Pol kappa inh: inhibitors of human DNA polymerase kappa | Q9UBT6 | purified Pol kappa, fluorescent DNA synthesis assay, 10 min | Potency, µM (titrated, usually from 107 µM), for the others: top-dose activity, negative = inhibition, most hits filed as inhibitors | actives 0.53% (n = 400,000); note: potency is the fitted concentration of half-maximal effect; % is set by controls: 0 for no effect and ±100 for the full control effect
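Activity was followed as the change in fluorescence between reads at 0 and 10 min after starting the reaction with 50 nM substrate. Beforehand, 10 nM polymerase had been preincubated with compound for 15 min at room temperature.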
PI5P4Ka inh: PI5P4K alpha (human) kinase inhibition | actives 1.2% (n = 330,000) | PI5P4Kalpha enzyme, ADP-Glo luminescence, 60 min; stronger effect = lower value | P48426 | max response, %; active = max response of -50% or lower; inconclusive = between -30% and -50%; inactive = -30% or higher; note: value at the top dose of about 77 µM; % is set by controls: 0 for no effect and ±100 for the full control effect
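ADP-Glo luminescence end-point after a 60 min room-temperature kinase reaction. PI5P4Kalpha and substrate in HEPES pH 7.4 buffer with EGTA, 0.1% CHAPS and 5% DMSO; ATP at 5 microM final.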
WRN inhibitor: blocks human WRN helicase; Q14191; WRN helicase unwinding, fluorescent forked duplex, kinetic; Potency, µM (titrated, usually from 114 µM), for the others: at the highest dose activity change, negative = inhibition, actives largely listed as inhibitors; actives 0.46% (n = 360,000); AID 651768; note: potency is the fitted concentration of half-maximal effect; % is set by controls: 0 for no effect and ±100 for the full control effect; nearly all actives have a fitted effect of over 55% in size
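Enzyme (20 nM final) and test compound sit together 15 min at room temperature before substrate addition. Substrate is a single-forked duplex oligonucleotide (100 nM) labelled with fluorophore and quencher, with 2 mM ATP; helicase unwinding raises red fluorescence, read kinetically.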
Pol eta inh: inhibitors of human DNA polymerase eta; actives 1.2% (n = 390,000); AID 588591; recombinant Pol eta, fluorescent DNA replication assay; Potency, µM (doses to about 114 µM), inactives show at the top dose activity change, negative = inhibition, usual class: inhibitors; Q9Y253; note: potency is the fitted concentration of half-maximal effect; % is set by controls: 0 for no effect and ±100 for the full control effect
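Pol eta (10 nM) was preincubated with compounds for 15 min at room temperature, after which fluorescent replication substrate (50 nM final) was added to start the reaction. Fluorescence was read kinetically at 0 and 10 min.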
Starred values were filed as active, the others as inactive; ? = inconclusive; . = not tested or not shown; [ ] = dose if it differs, or a comment. Unless noted, calls come from the whole dose curve; as a rule, active = well fitted curve in the direction sought with a large enough effect; inconclusive = small, poorly fitted or top-dose-only effect, or another doubt; inactive = no such curve, though single readings can be large; an effect the other way counts as inactive or inconclusive.

SMILES	Pol iota inh	Pol beta inh	Pol kappa inh	PI5P4Ka inh	WRN inhibitor	Pol eta inh
N#Cc1ccccc1OCC(O)CNCCNC(=O)Nc1ccccc1 (stereo unspecified)	.	.	5%[19.4 µM]	.	.	.
CC(C)(C)C(c1nc2ccccc2[nH]1)n1c(-c2cc(Cl)cc(Cl)c2)nc2ccccc21 (stereo unspecified)	.	.	.	4	-9%	.
O=C(C[n+]1ccccc1)Nc1ccccc1[N+](=O)[O-]	12%	13%	2%	0	14%	-4%
Cc1nc2cnc(N3CCN(C)CC3)nc2n(-c2ccccc2)c1=O	.	.	5%[60.1 µM]	.	.	.
Cc1ccc(-n2c(-c3ccccc3)nsc2=NC#N)cc1	89µM*	.	-15%	.	.	.
CC(=O)c1ccc(N2CCN(C(=O)COc3ccc4c(c3)CCC4)CC2)cc1	79µM*	10µM*	?	?	-18%	56µM*
O=C(N/N=C/c1c(O)n(-c2ccccc2Cl)c(=O)c2ccccc12)C1COc2ccccc2O1 (stereo unspecified)	39%	-2%	-32%	-53*	?	-15%
CCOC(=O)c1c(S(=O)(=O)NCC(=O)NCc2cccc(C)c2)c(C)n(C)c1C	28%	1%	-11%	2	-5%	-14%
C=CCNC(=O)CN1C(=O)CSc2ccc(S(=O)(=O)N3CCOCC3)cc21	.	.	.	-23	-2%	-6%
Cc1cccc(N2C(=O)CSC2c2cccnc2)c1 (stereo unspecified)	1%	100µM*	-9%	.	-14%	0%
O=C(CSc1nc2ccccc2[nH]1)N1CCCCC1	-7%[58.9 µM]	4%	8%	.	2%	-5%
O=C(COc1ccccc1[N+](=O)[O-])OCC(=O)c1ccc(Br)s1	-19%	.	-21%	?	-5%[11.6 µM]	79µM*
COc1cccc(NC(=O)c2cc3cccc(OC)c3o/c2=N\O)c1	.	6%	.	.	.	.
Cc1ccc(-n2nc(CO)c(C(=O)NC(C)c3ccccc3)n2)cc1C (stereo unspecified)	8%	19%	-7%	.	.	-4%
COc1ccc(NC(=O)c2ncn(-c3ccccc3)n2)cc1Cl	11%	0%	7%	.	.	-18%
O=c1cc(-c2ccccc2)oc2cc(O)c(O)cc12	.	.	3.2µM*	.	.	.
O=S(=O)(c1cccc(-c2n[nH]c(=S)o2)c1)N1CCOCC1	24%	0%	-16%	-73*	-12%	-7%
COc1ccc(N(C)S(=O)(=O)c2ccc3c(c2)n(C)c(=O)c(=O)n3C)cc1	?	2%	-24%	.	.	-14%
COCCNc1nc(NCc2cccc(OC)c2OC)c2sccc2n1	.	.	.	3	-1%	.
O=C(NCCCNC(=O)c1c(Cl)cccc1Cl)c1c(Cl)cccc1Cl	12%	.	0%	6	13%	-12%
CCCCCCc1cc2cc(-c3nnc(-c4cc(OC)c(OC)c(OC)c4)o3)c(=O)oc2cc1O	6%	8%	-9%	.	-10%	?
O=C(NC(Cc1ccccc1)C(=O)O)/C(=C\c1ccco1)NC(=O)c1ccco1 (stereo unspecified)	45%	?	-19%	-2	-12%	-21%
O=C(NCC(c1ccco1)N1CCCCC1)c1ccc(S(=O)(=O)Nc2ccccc2Cl)cc1 (stereo unspecified)	-7%	.	-9%	0	4%	0%
O=c1cc(CSc2nnnn2-c2ccccc2)nc(Nc2ccc(F)cc2)[nH]1	45µM*	45µM*	?	-2	-21%	?
COc1ccc(S(=O)(=O)N2CCOC2CNC(=O)C(=O)NCCCN2CCOCC2)cc1OC (stereo unspecified)	6%	.	-9%	-2	9%	-14%
SMILES	Pol iota inh	Pol beta inh	Pol kappa inh	PI5P4Ka inh	WRN inhibitor	Pol eta inh
CCOc1ccc2nc(NC(=O)CSc3nc(-c4ccccc4)c(C#N)c(=O)[nH]3)sc2c1	?	-27%	-19%	?	?	50µM*
COC(=O)C1=C(SC)N(c2ccccc2)C(c2ccccc2)CC1=O (stereo unspecified)	13%	0%	89µM*	5	?	-2%
COc1ccc(C)cc1NC(=O)c1ccc2c(SCC(=O)O)c3c(nc2c1)CCCC3	-15%	-9%	-7%	-3	-9%	12%
COc1ccc(C(C)C)cc1S(=O)(=O)NC1CCCC1	-1%	-1%	2%	6	3%	0%
O=C(CSc1nc2ccccc2c(=O)n1Cc1ccc(C(=O)NC2CC2)cc1)NCc1ccco1	?	79µM*	-34%	1	-1%[11.6 µM]	?
CC1CC1C(=O)OCC(=O)Nc1ccc2[nH]c(=O)[nH]c2c1 (stereo unspecified)	40µM*	25µM*	-22%	-4	-21%[57.1 µM]	50µM*
Cc1[nH][nH]c(=O)c1C(c1ccc(N(C)C)c(Br)c1)c1c(C)[nH][nH]c1=O	36%	40%	-5%	-1	-14%	-11%
CCCC(NC(=O)Cc1c(C)c2cc3c(C)c(C)oc3c(C)c2oc1=O)C(=O)N[C@@H](Cc1ccccc1)C(=O)O (stereo partly specified)	?	28µM*	?	-6	-16%	?
CSCc1ccc(C(=O)OCC(=O)NC2CCCC2)o1	.	.	.	1	8%	5%
COc1cccc(C(=O)NC2CC3CCCC(C2)N3CC(=O)Nc2ccc(N(C)C)cc2)c1 (stereo unspecified)	10%	-11%	-18%	-1	5%	-13%
Cc1c(C(=O)NC(C)C)oc2c1-c1[nH]ncc1CC2	25µM*	42%	2%	-3	-7%	10%
Cc1cccc(C)c1NC(=O)Cn1cc(C(=O)c2ccco2)c2ccccc21	79µM*	50µM*	-22%	.	.	?
Cc1c(C=Nc2ccc(S(=O)(=O)CCO)cc2)c(O)[nH]c(=O)c1C#N	40%	.	-4%	-78*	-3%	-9%
C=CCOC(=O)C(=O)/C=C/c1ccc2c(c1)Cc1ccccc1-2	13µM*	8%	-6%	-13	-22%	3%
CCc1nnc(N/N=C/c2c(F)cccc2Cl)n1N	10µM*	-28%	-1%	0	4%[11.6 µM]	-12%
Cn1nnc(NC(=S)NC(=O)/C=C/c2ccco2)n1	?	?	?	-71*	?	18µM*
O=C(NCc1cccc(F)c1)C1CCC(=O)N(C2CC2)C1 (stereo unspecified)	?	-2%	-16%	-4	0%	-19%
Cc1cc(C(=O)COC(=O)c2cc(O)c3ccccc3c2O)c(C)n1CC1CCCO1 (stereo unspecified)	53%	45µM*	-17%	?	?	-26%
N[C@@H](Cc1cc(-c2ccc(Cl)cc2Cl)cc(CP(=O)(O)O)c1O)C(=O)O	.	.	1.8µM*	.	.	.

Assay outcomes from PubChem.
